Assay outcomes: PubChem, National Center for Advancing Translational Sciences (NCATS)
RGS4 inhibitor = inhibitors of human regulator of G protein signaling 4. P49798. Transcreener GDP fluorescence polarization, RGS4-accelerated GTP hydrolysis. actives 0.039% (n = 390,000). Potency, µM (titrated, usually from 114 µM), without a hit: at the highest dose activity change, negative = inhibition, most hits filed as inhibitors; active = well fitted inhibition curve with a large enough effect; inconclusive = small, poorly fitted or top-dose-only effect; inactive = no such curve, though single readings can be large or run the other way; note: potency is the fitted concentration of half-maximal effect; % is set by controls: 0 for no effect and ±100 for the full control effect; nearly all actives have a fitted effect of over 75% in size
Target sequence (P49798 whole entry, looked up): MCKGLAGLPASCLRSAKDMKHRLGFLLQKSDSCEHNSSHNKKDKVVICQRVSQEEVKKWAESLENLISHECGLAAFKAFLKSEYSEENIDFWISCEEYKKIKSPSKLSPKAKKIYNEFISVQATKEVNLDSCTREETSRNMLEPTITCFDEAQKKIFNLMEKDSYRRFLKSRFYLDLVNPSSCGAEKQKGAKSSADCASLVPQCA
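MLSMR compounds (23 nl, pin-transferred) preincubated 10 min at room temperature with a 500nM (2x) first reagent, then RGS4 at 900nM (2x) plus Transcreener GDP mix added; fluorescence polarization (620/688 nm) read before and after 90 min at 30 °C.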
DRD3 agonist = agonists of human D3 dopamine receptor; P35462; D3R DiscoveRx beta-arrestin cells, luminescence, 90 min; max activation, %; actives 0.58% (n = 410,000); AID 652048; in the data active = max activation above about 30%; note: 0% is about no effect
Target sequence (P35462 whole entry, looked up): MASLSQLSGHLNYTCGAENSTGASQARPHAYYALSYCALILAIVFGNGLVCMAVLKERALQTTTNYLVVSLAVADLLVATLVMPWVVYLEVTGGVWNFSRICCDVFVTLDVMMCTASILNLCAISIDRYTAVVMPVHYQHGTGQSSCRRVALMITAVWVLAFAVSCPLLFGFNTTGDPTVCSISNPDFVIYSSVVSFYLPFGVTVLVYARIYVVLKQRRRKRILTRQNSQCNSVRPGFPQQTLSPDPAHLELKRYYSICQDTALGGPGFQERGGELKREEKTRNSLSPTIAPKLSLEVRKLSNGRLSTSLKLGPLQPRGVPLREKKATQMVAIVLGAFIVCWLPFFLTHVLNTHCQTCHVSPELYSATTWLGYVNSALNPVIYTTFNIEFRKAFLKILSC
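Cells at 1500/well, incubated overnight, then treated with pinned compounds (dopamine as control) for 90 min at 37 degrees C. DiscoveRx reagent added for 30 - 60 minutes at room temperature; luminescence read.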
DRD3 antagonist = D3 dopamine receptor (human) antagonism. actives 2.5% (n = 360,000). D3R cells, DiscoveRx beta-arrestin luminescence, antagonist mode; hits give low values. max response, negative = inhibition, %; in the data active = max response below about -50%; inconclusive = no clear call, values can overlap the other calls; note: % is set by controls: 0 for no effect and ±100 for the full control effect
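Cells plated overnight at 1500 cells/well, then exposed to library compounds with dopamine controls for 90 minutes at 37 degrees C. DiscoveRx reagent added for 30–60 minutes at room temperature; luminescence read, quantitative HTS format.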
uPA surface inh = inhibitors of cell surface uPA generation; Potency, µM (titrated, usually from 38.3 µM), inactives show at the highest dose activity change, negative = inhibition, actives largely listed as inhibitors; AID 540303; actives 0.31% (n = 330,000); cell surface uPA generation assay, qHTS; active = well fitted inhibition curve with a large enough effect; inconclusive = small, poorly fitted or top-dose-only effect; inactive = no such curve, though single readings can be large or run the other way; tested in mouse RAW 264.7 cells; note: potency is the fitted concentration of half-maximal effect; % is set by controls: 0 for no effect and ±100 for the full control effect; nearly all actives have a fitted effect of over 55% in size
The depositor's hits bear a star; ? = inconclusive; . = no result shown; ! = not confirmed by another sample; [ ] = another dose, or the depositor's remark. A selection: hits, their analogues and other compounds. The true share with any hit is near 3.1%.

SMILES	RGS4 inhibitor	DRD3 agonist	DRD3 antagonist	uPA surface inh
CN(Cc1ccccc1)C(=O)COC(=O)c1ccc2c(c1)OCO2	-19%	-9	6	4%
CCOc1ccc(NC(=O)Cn2c(=O)n(CCc3ccccc3)c(=O)c3c4c(sc32)CN(C(C)=O)CC4)cc1	-8%	-17	.	.
CCC(C)NCCOCCSc1ccc(Cl)cc1 (configuration not stated)	23%	-10	-78*	-2%
COc1cc(C(=O)NCCC2=CCCCC2)cc(OC)c1OC	-44%	-8	-62*	-3%
CN(C)C(=O)/N=N/C(=O)N(C)C	3µM*	.	.	.
Cc1ccc(OCC(=O)NNC(=O)C2CCN(c3ncnc4sc(C)c(C)c34)CC2)cc1	1%	37*	20	-7%
COc1ccc(CNC(=O)Nc2ccc3c(c2)c(=O)n(C)n3Cc2cccc(C(F)(F)F)c2)cc1	.	2	-14	.
N#Cc1c(N)nc(SCc2ccncc2)c(C#N)c1-c1cccs1	-8%	23	38	.
Cc1ccc(Nc2n[nH]c(=S)s2)cc1	.	-7	-51*	.
Cc1ccc(OCC(O)CN2CCN(Cc3ccc4c(c3)OCO4)CC2)c(C)c1 (configuration not stated)	-6%	-11	-60*	2%
COc1cc(Cl)c(C)cc1NC(=O)NC1COc2ccccc2C1 (configuration not stated)	31%	-18	.	.
Cc1cccc(NC(=O)c2ccc([N+](=O)[O-])o2)c1C	-18%	8	13	-12%
Cc1cc(C)cc(NC(=O)N2CCC(N3CCN(Cc4ccccc4)C(=O)C3=O)CC2)c1	17%	8	.	.
Cc1cccc(C(=O)Nc2nc3c(s2)CCCC3)c1	14%	-23	.	.
COc1ccc(CCN2C(=O)C3C4C=CC(C5CC45)C3C2=O)cc1OC (configuration not stated)	0%	4	-1	-3%
C=CCc1cc(Cl)ccc1OCCCNC(C)C	-2%	-44	?	-10%
COc1ccc(C2/C(=C(/O)c3ccccc3)C(=O)C(=O)N2CCN2CCOCC2)c(OC)c1 (configuration not stated)	-1%	0	-57*	1%
COc1ccc(C(=O)N(C)CC2CCN(CCc3cccc(C(F)(F)F)c3)CC2)cc1C	-2%	-27	-77*	-28%
c1ccc(CN2CCN(c3nc(-c4ccccc4)nc(-n4ccnc4)n3)CC2)cc1	-11%	-39	-63*	.
Cc1ccc(NN2C(=O)C=C(c3ccc(Cl)cc3)C2=O)cc1	?	-1	-53*	-11%
CCN(CC(=O)Nc1ccc([N+](=O)[O-])cc1OC)c1ccccc1	1%	-2	-68*	8%
CC(NC(=O)NC1CCCCC1)C(c1cccs1)N1CCN(c2ccccc2)CC1 (configuration not stated)	14%	-8	-55*	10µM*
CC1CC(C)CN(CCCCOc2ccc([N+](=O)[O-])cc2)C1 (configuration not stated)	30%	-12	-82*	0%
CN(CC(=O)NCCc1ccccc1)S(=O)(=O)c1ccc(Br)s1	23%	-30	-78*	18%
CCc1ccc(-c2cc3c(=O)n(CC(=O)NCCCN4CCC(Cc5ccccc5)CC4)nc(C)n3n2)cc1	-14%	-15	-15	-17%
SMILES	RGS4 inhibitor	DRD3 agonist	DRD3 antagonist	uPA surface inh
CCc1cc(C(=O)NNC(=S)Nc2cccc(C)c2)cs1	-52%	-8	-101*	-1%
CC(O)(c1ccccc1)c1nc(-c2ccc(Cl)cc2)cs1 (configuration not stated)	.	-16	-15	.
c1ccc(CN2CCN(c3nc(NCc4ccco4)c4ccccc4n3)CC2)cc1	-15%	-13	-82*	-14%
O=C(NCc1ccccc1CN1CCCC1)c1ccc(S(=O)(=O)Nc2ccccc2F)cc1	.	0	-6	.
COc1ccc(/C=C2/SC(=S)N(c3ccc(S(=O)(=O)Nc4nccs4)cc3)C2=O)cc1	-36%	16	-54*	12%
Cc1ccc(S(C)=O)cc1-n1c(=O)n(Cc2ccccc2)c(=O)c2[nH]cnc21 (configuration not stated)	-9%	-31	-104*	-2%
Cc1ccc(S(=O)(=O)NCCC(=O)N2CCN(C/C=C/c3ccccc3)CC2)cc1	19%	0	20	-12%
Cc1ccccc1CN1c2ccccc2-c2nc(SCC(=O)c3ccccc3)ncc2S1(=O)=O	-25%	3	.	.
CC(CN(C)Cc1ccccc1)OC(=O)c1cccs1 (configuration not stated)	-2%	-5	-76*	2%
Cc1ccccc1NC(=O)/C(C#N)=C/c1ccc(-c2ccc(Cl)c(C(=O)O)c2)o1	-8%	-15	-66*	1%
Cc1cccc2c1N(CCCOc1ccc(C(C)(C)C)cc1)C(=O)C2=O	?	-8	-22	?
CCOc1ccc(N(CC(=O)Nc2ccccc2OC)S(C)(=O)=O)cc1	-11%	2	2	?
O=C(CN1C(=O)COc2ccccc21)NCCCN1CCOCC1	17%	2	-6	2%
COc1ccc(C)cc1NC(=O)COCc1cc(-c2ccc(F)cc2)on1	11%	7	.	.
COc1ccc(NC(=O)CCN2CCN(C/C=C/c3ccccc3)CC2)cc1	5%	-9	-12	-4%
CCOc1ccc(-c2cnc(NCc3ccc(OC)cc3OC)n2C)cc1	11%	-3	.	.
Cc1cc(C(=O)Nc2ccc(Nc3ccccc3)cc2)ccc1[N+](=O)[O-]	?	0	10	-6%
COc1ccc(S(=O)(=O)N2CCCCC2c2cc(C(=O)N3CCOCC3)no2)cc1 (configuration not stated)	.	-7	-96*	.
CSc1ccccc1NS(=O)(=O)c1ccc2c(c1)OCCO2	3%	0	-85*	1%
O=C(CCN1CCN(c2ccccc2)CC1)Nc1ccc2c(c1)OCO2	7%[56.9 µM]	26	?	8%
CCN1CCCC1CNC(=O)C(=O)NCCc1ccc(OC)c(OC)c1 (configuration not stated)	12%	11	9	-3%
COc1ccccc1NC(=O)CCN1CCCCCC1	20%	-33	-111*	-2%
O=C(NNC(=S)Nc1ccccc1)Nc1ccccc1	-34%	1	-24	-8%
O=C(NCCCN1CCc2ccccc2C1)C1CCN(c2nnc(-n3cccc3)s2)CC1	-23%	-9	-82*	-5%
S=C(NCCc1ccccc1)NC1CC2CCC(C1)N2Cc1ccccc1 (configuration not stated)	-3%	-14	-74*	-2%
C=C[C@]1(C)C[C@@H](OC(=O)CSCCN(CC)CC)[C@]2(C)C(C)CC[C@]3(CCC(=O)[C@H]32)[C@@H](C)[C@@H]1O (some centres not stated)	-9%	-59	-89*!	-18%
